Active and inactive are the calls of the source. Calls follow the shape of the dose curve; as a rule, active = well fitted curve in the direction sought with a large enough effect; inactive = no such curve, though single readings can be large or run the other way.
Each compound was assayed against Alpha-galactosidase (Coffea arabica) (UniProt Q42656) (assay: Counterscreen for Glucocerebrosidase Inhibitors: qHTS Assay for Coffee Bean alpha-Galactosidase at pH 5.9 (AID 998)). Details: coffee bean alpha-galactosidase enzyme assay; series mostly up to 76.9 µM.
Chain of Alpha-galactosidase (Coffea arabica) (Q42656 whole entry, looked up): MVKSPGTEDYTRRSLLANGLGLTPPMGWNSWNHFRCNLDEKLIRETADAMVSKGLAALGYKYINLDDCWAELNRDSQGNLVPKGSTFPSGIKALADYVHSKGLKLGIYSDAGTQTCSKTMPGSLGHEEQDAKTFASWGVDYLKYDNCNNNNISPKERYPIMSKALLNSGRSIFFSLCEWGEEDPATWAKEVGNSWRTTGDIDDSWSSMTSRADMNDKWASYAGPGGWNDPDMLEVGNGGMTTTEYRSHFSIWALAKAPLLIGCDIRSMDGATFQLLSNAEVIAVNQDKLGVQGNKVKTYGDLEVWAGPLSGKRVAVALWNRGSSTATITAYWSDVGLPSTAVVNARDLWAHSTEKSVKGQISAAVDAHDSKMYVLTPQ
In short: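 In 50 mM citric acid pH 5.9 with 0.005% Tween-20, coffee bean enzyme hydrolyses 80 uM 4-MU alpha-D-galactopyranoside over 20 min at RT. Activity is normalized to controls; AC50 comes from Hill-modelled concentration-response data.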

Question: For `O=C1NC(=O)C(c2ccccc2)(c2ccccc2)N1`, which outcome is on record?
Answer: inactive

Question: For `CC1=NS(=O)(=O)c2cc(Cl)ccc2N1`, which outcome is on record?
Answer: inactive

Question: How did the outcome turn out when `CCN(CC)CCNC(=O)c1cc(Cl)c(N)cc1OC` was run?
Answer: inactive

Question: How did the outcome turn out when `CCC1(c2ccccc2)C(=O)NCNC1=O` was run?
Answer: inactive

Question: With `CCCN(CCC)CCc1cccc2c1CC(=O)N2` as the compound, how does the outcome read?
Answer: inactive

Question: Which outcome does the source give for `Clc1ccc2c(c1)C(N1CCNCC1)=Nc1ccccc1O2` here?
Answer: inactive

Question: For `OCCN1CCN(CCCN2c3ccccc3Sc3ccc(Cl)cc32)CC1`, which outcome is on record?
Answer: inactive

Question: `CCOC(=O)N1CCC(=C2c3ccc(Cl)cc3CCc3cccnc32)CC1` was tested. Which outcome did it give?
Answer: inactive

Question: For `CC(=O)CCCCn1c(=O)c2c(ncn2C)n(C)c1=O`, which outcome is on record?
Answer: inactive

Question: With `CN/C(=C\[N+](=O)[O-])NCCSCc1ccc(CN(C)C)o1` as the compound, how does the outcome read?
Answer: inactive

Question: For `CN(C)CCC[C@@]1(c2ccc(F)cc2)OCc2cc(C#N)ccc21`, which outcome is on record?
Answer: inactive

Question: For `N[C@@H]1CONC1=O`, which outcome is on record?
Answer: inactive

Question: `CC(=O)N[C@@H](CS)C(=O)O` was tested. Which outcome did it give?
Answer: inactive

Question: Which outcome does the source give for `COc1ccc(Cl)cc1C(=O)NCCc1ccc(S(=O)(=O)NC(=O)NC2CCCCC2)cc1` here?
Answer: inactive

Question: How did the outcome turn out when `CN1CCC(=C2c3ccccc3C=Cc3ccccc32)CC1` was run?
Answer: inactive

Question: For `Nc1nc2c(ncn2COC(CO)CO)c(=O)[nH]1`, which outcome is on record?
Answer: inactive

Question: How did the outcome turn out when `NS(=O)(=O)Cc1noc2ccccc12` was run?
Answer: inactive

Question: For `CC/C(=C(\c1ccccc1)c1ccc(OCCN(C)C)cc1)c1ccccc1`, which outcome is on record?
Answer: inactive

Question: `Cc1ccc(S(=O)(=O)NC(=O)NN2CCCCCC2)cc1` was tested. Which outcome did it give?
Answer: inactive

Question: `O=c1n(CCCN2CCN(c3cccc(Cl)c3)CC2)nc2ccccn12` was tested. Which outcome did it give?
Answer: inactive

Question: Which outcome does the source give for `CC(C)OC(=O)C(C)(C)Oc1ccc(C(=O)c2ccc(Cl)cc2)cc1` here?
Answer: inactive

Question: For `CN[C@H]1CC[C@@H](c2ccc(Cl)c(Cl)c2)c2ccccc21`, which outcome is on record?
Answer: inactive

Question: With `O=NN(CCCl)C(=O)NCCCl` as the compound, how does the outcome read?
Answer: inactive

Question: How did the outcome turn out when `CCOC(=O)c1ncn2c1CN(C)C(=O)c1cc(F)ccc1-2` was run?
Answer: inactive

Question: `NS(=O)(=O)c1cc2c(cc1Cl)NC=NS2(=O)=O` was tested. Which outcome did it give?
Answer: inactive

Question: How did the outcome turn out when `Nc1ncn([C@@H]2O[C@H](CO)[C@@H](O)[C@H]2O)c(=O)n1` was run?
Answer: inactive

Question: How did the outcome turn out when `CC1=C(/C=C/C(C)=C/C=C/C(C)=C/C(=O)Nc2ccc(O)cc2)C(C)(C)CCC1` was run?
Answer: inactive

Question: For `Fc1ccc([C@@H]2CCNC[C@H]2COc2ccc3c(c2)OCO3)cc1`, which outcome is on record?
Answer: inactive

Question: How did the outcome turn out when `CCN(CC)C(=S)SSC(=S)N(CC)CC` was run?
Answer: inactive

Question: With `CN(C)CCCN1c2ccccc2Sc2ccc(Cl)cc21` as the compound, how does the outcome read?
Answer: inactive

Question: Which outcome does the source give for `CCCNC(=O)NS(=O)(=O)c1ccc(Cl)cc1` here?
Answer: inactive

Question: How did the outcome turn out when `COC(=O)[C@H]1[C@H]2C[C@@H]3c4[nH]c5cc(OC)ccc5c4CCN3C[C@H]2C[C@@H](OC(=O)c2cc(OC)c(OC)c(OC)c2)[C@@H]1OC` was run?
Answer: inactive

Question: How did the outcome turn out when `CCCCc1oc2ccccc2c1C(=O)c1cc(I)c(OCCN(CC)CC)c(I)c1` was run?
Answer: inactive

Question: With `Cn1ccc2cc3c(cc21)CCN3C(=O)Nc1cccnc1` as the compound, how does the outcome read?
Answer: inactive

Question: `COC(=O)Nc1nc2ccc(C(=O)c3cccs3)cc2[nH]1` was tested. Which outcome did it give?
Answer: inactive
